# ABHD5 PLIN5 PPI: ABHD5-PLIN5 protein interaction inhibition | Q00G26+Q8WTS1 | Split G. princeps luciferase complementation, luminescence, 4 h | inhibition, % at 4 µM | actives 0.78% (n = 360,000) | AID 602281;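 active = inhibition above the mean inhibition across every tested compound plus 3 SD, cut at about 22% in these data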;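 note: 0% = DMSO only wells and the 100% control is not disclosed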
# H9c2 protect: myocardial damage modulation in H9c2 cells | H9c2 cardiomyocytes, H2O2 injury protection, ATPLite, 2 h | actives 0.63% (n = 360,000) | AID 588492 | protection from H2O2 cell death, % at 20 µM;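 active = compounds giving at least 50% protection of heart cells from peroxide-induced death in the single-dose screen, raw or plate-pattern-corrected value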;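 note: 0% = DMSO wells with peroxide and 100% = DMSO wells without peroxide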
# DAGLB inh: diacylglycerol lipase beta (human) inhibition; HEK293T DAGLB membrane lysate, EnzChek fluorogenic substrate; inhibition, % at 5.17 µM; actives 0.059% (n = 340,000); in the data active = inhibition above about 34%;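 note: 0% = enzyme with vehicle and 100% = wells lacking enzyme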
# sPLA2-III inh: Blocks human group III sPLA2 activity | actives 0.56% (n = 370,000) | inhibition, % at 12.2 µM | QFRET BODIPY PC-A2 liposome hydrolysis, fluorescence | Q9NZ20;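 active = inhibition above mean plus 3 SD of compounds lying within the high and low control bounds, cut at about 19% in these data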;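 note: 0% = median of test compound wells and 100% = no enzyme DMSO wells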
# Target sequence (Q9NZ20 whole entry, looked up): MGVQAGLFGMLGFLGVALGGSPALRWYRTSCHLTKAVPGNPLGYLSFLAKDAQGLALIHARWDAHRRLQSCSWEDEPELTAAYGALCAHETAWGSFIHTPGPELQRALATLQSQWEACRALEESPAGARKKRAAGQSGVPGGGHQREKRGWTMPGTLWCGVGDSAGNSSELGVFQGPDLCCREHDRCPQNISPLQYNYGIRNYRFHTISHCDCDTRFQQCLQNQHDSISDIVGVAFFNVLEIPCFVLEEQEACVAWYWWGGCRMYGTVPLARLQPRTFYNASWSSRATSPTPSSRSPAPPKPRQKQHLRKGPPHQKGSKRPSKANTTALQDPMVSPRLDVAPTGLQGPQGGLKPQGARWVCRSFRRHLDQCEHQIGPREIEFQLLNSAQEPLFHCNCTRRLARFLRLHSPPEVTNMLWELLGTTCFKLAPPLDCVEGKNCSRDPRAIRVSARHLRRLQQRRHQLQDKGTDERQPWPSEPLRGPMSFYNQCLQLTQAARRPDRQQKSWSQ
# Myeloid diff MLP: compounds promoting myeloid differentiation; ER-HoxA9 myeloid progenitors, lysozyme-GFP differentiation, flow cytometry; AID 624256; actives 1% (n = 360,000); calls only at 10 µM;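 active = normalized GFP-positive differentiation at or above the plate's own cutoff, the solvent-only control mean plus 3 SD; inconclusive = no clear call, values can overlap the other calls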;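 note: cells exposed to compound for four days before flow analysis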
# Rtt109 Vps75: blocks Candida albicans Rtt109/Vps75 acetyltransferase activity | inhibition, % at 34.9 µM | Q5AAJ8 | actives 0.16% (n = 330,000) | purified Rtt109/Vps75, ThioGlo CoA-SH fluorescence, 4 h;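 active = inhibition of at least 50% in every replicate; inconclusive = best replicate reaches 50% inhibition but some replicates fall short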
# An asterisk follows results filed as active; i = inactive; u = inconclusive; x = no result shown; + = active, no number. Sampled rows, rich in hits. Any-hit rate of the full collection: about 2.9%.
SMILES,ABHD5 PLIN5 PPI,H9c2 protect,DAGLB inh,sPLA2-III inh,Myeloid diff MLP,Rtt109 Vps75
O=C1NC(=O)c2c(Br)c(Br)c(Br)c(Br)c21,6,59*,1,-3,i,-5
CCSC1=C(C#N)C(c2ccc(OC)c(OC)c2)CC(=O)N1 (centres undefined),-3,11,0,1,i,-7
COc1ccc(-c2cc(C(F)(F)F)c(C#N)c(SCC(=O)Nc3nc(C)co3)n2)cc1,1,-4,-8,x,i,-9
Nc1ncnc2c1ncn2[C@@H]1O[C@H](C(=O)NCc2ccc3c(c2)OCO3)[C@@H](O)[C@H]1O,0,-2,x,2,i,x
Cc1cc(/C=C2/C(=O)N(C)C(=S)N2C)c(C)n1C1CC1,-1,0,1,-4,+,0
N#C/C(=C/c1ccc(N2CCOCC2)o1)C(=O)Nc1ccccc1,10,-15,-40,-61,+,-2
COc1cc(CN2CCN(CCCc3ccccc3)C(CCO)C2)cc(OC)c1O (centres undefined),-3,-7,2,-9,i,-2
COC(=O)c1cc(-c2cc(OC)ccc2OC)nc2c1c(=O)n(C)c(=O)n2Cc1ccccc1,-3,2,2,3,i,-58
COc1cc(CNCCc2ccc(S(N)(=O)=O)cc2)ccc1OCc1ccc(Cl)cc1,15,-16,1,-25,i,-7
N#C/C(=C(/O)COC(=O)c1ccc(C#N)cc1)c1nc2ccccc2s1,4,-12,7,-12,+,-13
CN(C)CCNC(=O)c1sc2nc(-c3ccccc3)cc(C(F)(F)F)c2c1N,-2,4,0,-19,+,2
COc1ccc(S(=O)(=O)/N=C2/C=CC(=O)C(C)=C2C)cc1,16,-3,3,x,i,1
CC(c1ccccc1)n1c(Cn2ncc3ccccc3c2=O)n[nH]c1=S (centres undefined),-1,3,2,6,i,0
O=C(Nc1ccc(S(=O)(=O)N2CCOCC2)cc1)c1ccc([N+](=O)[O-])o1,-1,-18,2,7,u,10
O=C(CNC(=S)NC(=O)c1ccc(Br)o1)c1ccccc1,-1,-6,-3,4,+,10
C#CCN1C=CC(=O)[C@@H](O)[C@H]1c1ccccc1Br,4,7,-2,2,i,4
CC(NC(=O)COC(=O)COc1ccc(C(=O)c2ccccc2)cc1)c1ccccc1 (centres undefined),1,-1,15,-1,i,9
COc1ccc([N+](=O)[O-])cc1NC(=O)C(C)OC(=O)CN1C(=O)C2CC=CCC2C1=O (centres undefined),8,1,0,-1,i,37
CCn1c(O)c(/C=N/N=C2CCCCC2)c2cc(C3=NNC(=O)CC3)ccc21,-1,54*,2,6,i,-6
Oc1ccc(Nc2nc(-c3ccccc3)nc3ccccc23)cc1,12,9,-2,x,i,-4
COc1ccccc1NC(=O)COc1ccc(C(=O)OCC(=O)NC(C)(C)C)cc1OC,-1,59*,-2,6,i,3
Cc1cc(C)cc(-n2c3nc4ccccc4nc3c3c(=O)n(Cc4ccco4)cnc32)c1,60*,1,7,-4,i,-4
CCC(=NNC(=O)c1ccc2c(c1)nc(C)n2CC)c1cc(F)ccc1O,-8,52*,4,11,x,0
CCOc1ccc(C(=O)C(CCC(CN(C)C)C(=O)c2ccc(OCC)cc2)CN(C)C)cc1 (centres undefined),49*,-29,1,-13,u,-3
CCn1c(SCC(=O)Nc2nccs2)nnc1-c1ccccn1,-1,11,0,-2,i,0
SMILES,ABHD5 PLIN5 PPI,H9c2 protect,DAGLB inh,sPLA2-III inh,Myeloid diff MLP,Rtt109 Vps75
CC(C)COc1nc2ccccc2c(=O)n1OCC(=O)O,-2,58*,0,1,i,1
COc1ccc(/C=N/NC(=O)c2nc(-c3ccccc3)n(-c3ccccc3)n2)c(O)c1,-1,61*,8,16,x,21
CCc1ccc2[nH]c(=O)c(C3C(C#N)=C(N)Oc4c3ccc3cccnc43)cc2c1 (centres undefined),-6,64*,44*,0,i,1
N#C/C(=C/c1ccc(C(=O)O)cc1)C(=O)Nc1ccccc1,3,3,0,-16,i,-13
Cc1c2c(cc3c1[nH]c1ccccc13)C=NCC2,2,3,-2,-27,+,-1
NNc1nc2c(-c3cccc(C(F)(F)F)c3)nnn2c2ccccc12,-13,0,-11,8,+,1
O=C(CCC(=O)Nc1ccc(Br)cc1)N/N=C/c1cc([N+](=O)[O-])ccc1O,3,54*,10,6,i,1
N#CCCN(C(=O)CSc1ncccn1)c1ccc2c(c1)OCCO2,-2,-1,-2,9,i,5
Cc1cccc(CC(C)NC(=O)CCc2nnc(CCCCc3ccccc3)o2)n1 (centres undefined),0,-3,2,-5,i,x
Oc1ccc(O)c(C=NNC(=S)NC2CC3CC2C2C=CCC32)c1 (centres undefined),-8,22,8,19,i,x
Cc1nnc(C)n1N=Cc1ccc(O)cc1O,x,x,x,-1,x,x
Cc1cc(N2C(=O)C(O)=C(C(=O)c3ccc(C)o3)C2c2cccc(Oc3ccccc3)c2)no1 (centres undefined),-21,1,14,-13,i,3
COc1ccccc1NS(=O)(=O)c1ccc(C)c(NS(=O)(=O)c2cc(NC(C)=O)ccc2OC)c1,-2,3,2,-13,i,-13
CC(=O)Nc1cc(-c2cccc(NS(C)(=O)=O)c2)cn2c(-c3ccccc3)cnc12,7,9,x,-10,i,x
CN(C)c1ccc(/C=C/c2nc3ccccc3c(=O)n2-c2ccc(C(=O)O)cc2)cc1,-3,5,-212,-78,+,-14
CN(C)S(=O)(=O)c1cccc(NC(=O)CSc2ncnc3ccccc23)c1,-12,-26,0,-13,i,-7
CC(C)(C)C(=O)NCCN1C(=O)S/C(=C\c2ccc([N+](=O)[O-])cc2)C1=O,3,-21,0,1,i,-2
CN(Cc1ccccc1)C(=O)c1ccc(Nc2nc(C(N)Cc3ccccc3)cs2)nc1 (centres undefined),4,-19,x,2,i,x
O=C(N[C@H]1C/C=C\C[C@@H](CC(=O)N(CCO)Cc2ccccc2)C(=O)NC[C@H](c2ccccc2)OC1=O)OCC1c2ccccc2-c2ccccc21,3,-6,3,-21,+,12
CC(C)N1C(=O)/C(=C\c2nc3ccccc3c(=O)[nH]2)c2ccccc21,18,85*,8,5,i,6
Cn1nc(C(C)(C)C)cc1N1C(=O)CCC1(C)C(=O)NC1CCCC1 (centres undefined),-3,6,x,6,i,x
COc1cc(NC(=O)c2ccc([N+](=O)[O-])o2)ccc1NC(=O)c1cccs1,-1,-27,7,9,+,-15
CCn1c(O)c(/C=N/N=C2CCCC2)c2ccc(C3=NNC(=O)CC3)cc21,-3,57*,-1,-7,i,-5
CCCOc1ccccc1Cn1c(=O)oc2ccccc21,-9,6,-8,0,i,-2
CC(C)C(NS(=O)(=O)c1c(Cl)cccc1Cl)C(=O)OCC(=O)c1c[nH]c2ccccc12 (centres undefined),3,-7,-2,-50,+,10

# From PubChem BioAssay
